Unmarked numbers belong to inactive results. Where a call stands in place of a potency, no number is given. For some assays here: Potency and affinity values are given separately. The source made the active and inactive calls. Unless noted, how the calls were made is not given here.
How the values were obtained:
[1] = antimalarial activity against Dd2 strain (AID 2302;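 active means growth inhibition above 50% at the single 2 µM test dose, taken to imply half-maximal potency below 2 µM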); settings: P. falciparum Dd2 in RBCs, LDH growth readout, 72 h; at 2 µM; stronger effect = higher value
[2] = human hepatoma cell viability loss – ATP luminescence, cytotoxicity control for P. falciparum antimalarial project, primary screen (AID 2303;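 active means inhibition above 50%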); settings: HepG2 viability, 24-48 h, at 10 µM, stronger effect = higher value
[3] = molecular target: L-lactate dehydrogenase (Plasmodium falciparum (isolate CDC / Honduras)) (UniProt Q27743); assay: PfLDH activity inhibition – cell lysate, 3D7 strain, counter-screen for P. falciparum growth inhibition project (AID 2304); settings: P. falciparum 3D7 crude extract, LDH APAD/NBT absorbance; at 2 µM; stronger effect = higher value
L-lactate dehydrogenase (Plasmodium falciparum (isolate CDC / Honduras)), sequence (Q27743 whole entry, looked up): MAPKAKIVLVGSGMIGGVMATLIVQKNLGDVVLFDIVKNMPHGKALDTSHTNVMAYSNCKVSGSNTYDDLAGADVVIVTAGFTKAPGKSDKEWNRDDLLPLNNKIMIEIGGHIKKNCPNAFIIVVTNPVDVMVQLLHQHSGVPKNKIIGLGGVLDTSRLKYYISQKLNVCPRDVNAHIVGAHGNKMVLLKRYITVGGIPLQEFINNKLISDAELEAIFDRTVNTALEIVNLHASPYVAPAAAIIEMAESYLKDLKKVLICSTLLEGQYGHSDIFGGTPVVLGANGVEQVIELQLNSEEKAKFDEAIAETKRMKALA

[4] = inhibition of 3D7 malaria parasite growth – strain 3D7 (AID 2306); settings: P. falciparum 3D7 erythrocytic growth, LDH absorbance, 72 h; at 2 µM; stronger effect = higher value
[5] = molecular target: Calcium-dependent protein kinase 1 (Plasmodium falciparum (isolate 3D7)) (UniProt P62344); assay: PfCDPK1 kinase inhibitors, biochemical, TCAMS library (AID 1159585; cut-off not given, nearly all actives have IC50 up to about 0.98 µM;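 further: inhibitors leave more ATP so luminescence rises with inhibition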); settings: recombinant PfCDPK1, Kinase-Glo ATP depletion luminescence
Calcium-dependent protein kinase 1 (Plasmodium falciparum (isolate 3D7)), sequence (P62344 whole entry, looked up): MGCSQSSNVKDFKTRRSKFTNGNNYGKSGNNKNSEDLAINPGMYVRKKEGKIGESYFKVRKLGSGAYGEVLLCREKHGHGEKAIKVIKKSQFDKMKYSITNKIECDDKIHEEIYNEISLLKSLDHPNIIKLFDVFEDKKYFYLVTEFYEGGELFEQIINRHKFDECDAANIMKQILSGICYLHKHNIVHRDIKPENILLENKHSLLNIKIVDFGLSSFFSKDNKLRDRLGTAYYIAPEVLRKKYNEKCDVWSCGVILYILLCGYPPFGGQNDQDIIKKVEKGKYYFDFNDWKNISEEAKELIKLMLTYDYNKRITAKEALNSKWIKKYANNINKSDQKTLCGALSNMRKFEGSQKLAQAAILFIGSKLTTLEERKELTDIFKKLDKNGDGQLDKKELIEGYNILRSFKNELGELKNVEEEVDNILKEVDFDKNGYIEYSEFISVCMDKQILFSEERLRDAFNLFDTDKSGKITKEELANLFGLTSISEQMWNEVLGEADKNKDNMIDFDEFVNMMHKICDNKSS

[6] = molecular target: Plasmodium falciparum protein kinase 6 (PK6, PF3D7_1337100) (UniProt Q8IDW1); assay: PfPK6 kinase inhibitors, biochemical, TCAMS library (AID 1159586); settings: recombinant PfPK6, Kinase-Glo ATP depletion luminescence
Plasmodium falciparum protein kinase 6 (PK6, PF3D7_1337100), sequence (Q8IDW1 1-305): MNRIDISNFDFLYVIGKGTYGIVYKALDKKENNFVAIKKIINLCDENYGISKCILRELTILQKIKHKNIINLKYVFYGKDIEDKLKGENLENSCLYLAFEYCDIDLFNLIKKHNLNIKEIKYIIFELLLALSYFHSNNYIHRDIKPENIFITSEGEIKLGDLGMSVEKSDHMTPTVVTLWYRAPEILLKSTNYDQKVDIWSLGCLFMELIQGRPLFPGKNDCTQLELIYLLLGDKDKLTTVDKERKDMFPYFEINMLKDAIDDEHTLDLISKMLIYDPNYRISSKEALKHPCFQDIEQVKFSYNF

[7] = molecular target: Protein kinase 7 (PK7), Plasmodium falciparum 3D7 (PF3D7_0213400) (UniProt Q7YTF7); assay: inhibition of Plasmodium PK7 catalytic activity – biochemical, TCAMS antimalarial set, Kinase-Glo luminescence (AID 1159587); settings: recombinant PfPK7, Kinase-Glo ATP depletion luminescence
Protein kinase 7 (PK7), Plasmodium falciparum 3D7 (PF3D7_0213400), sequence (Q7YTF7 1-343): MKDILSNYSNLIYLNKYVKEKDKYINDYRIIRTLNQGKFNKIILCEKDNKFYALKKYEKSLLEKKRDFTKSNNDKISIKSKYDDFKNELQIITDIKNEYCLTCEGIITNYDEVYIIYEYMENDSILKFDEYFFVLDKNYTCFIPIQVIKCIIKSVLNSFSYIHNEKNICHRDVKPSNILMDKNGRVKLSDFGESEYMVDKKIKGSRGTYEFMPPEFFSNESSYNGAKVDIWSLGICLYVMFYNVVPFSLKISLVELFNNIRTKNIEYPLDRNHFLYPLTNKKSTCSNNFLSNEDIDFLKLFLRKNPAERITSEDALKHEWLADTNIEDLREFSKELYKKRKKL

[8] = molecular target: Calcium-dependent protein kinase 4 (Plasmodium falciparum (isolate 3D7)) (UniProt Q8IBS5); assay: PfCDPK4 kinase inhibitors, biochemical, TCAMS library (AID 1159588; cut-off not given, nearly all actives have IC50 up to about 0.91 µM); settings: recombinant PfCDPK4, Kinase-Glo ATP depletion luminescence
Calcium-dependent protein kinase 4 (Plasmodium falciparum (isolate 3D7)), sequence (Q8IBS5 whole entry, looked up): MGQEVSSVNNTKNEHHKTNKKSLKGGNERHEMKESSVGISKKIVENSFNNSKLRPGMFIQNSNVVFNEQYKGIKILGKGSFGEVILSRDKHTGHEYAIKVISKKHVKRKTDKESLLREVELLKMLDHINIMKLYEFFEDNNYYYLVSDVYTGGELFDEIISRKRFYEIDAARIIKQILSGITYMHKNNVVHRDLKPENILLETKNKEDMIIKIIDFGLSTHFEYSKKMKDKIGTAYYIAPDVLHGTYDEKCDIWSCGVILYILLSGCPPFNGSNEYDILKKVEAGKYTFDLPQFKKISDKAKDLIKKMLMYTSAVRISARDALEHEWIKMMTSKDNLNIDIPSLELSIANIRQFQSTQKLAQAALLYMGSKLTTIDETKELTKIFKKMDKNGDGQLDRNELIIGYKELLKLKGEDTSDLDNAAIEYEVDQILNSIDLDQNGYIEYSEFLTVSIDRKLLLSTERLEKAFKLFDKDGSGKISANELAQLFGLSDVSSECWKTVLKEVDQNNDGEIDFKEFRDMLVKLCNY

| SMILES | growth inhibition [1] | inhibition [2] | inhibition [3] [%] | growth inhibition [4] | outcome [5] | outcome [6] | outcome [7] | outcome [8] |
| --- | --- | --- | --- | --- | --- | --- | --- | --- |
| CC(C)CC(=O)N1CCNC[C@@H]1C(=O)NC1CC1 | -2% | -7% | -4 | 82% (active) | inactive | inactive | inactive | inactive |
| CCN(CC)C(=O)C1CCCN(c2cc(C)nc(Nc3ccc(Cl)cc3)n2)C1 (stereo not given) | 64% (active) | 13% | 1 | 94% (active) | inactive | inactive | inactive | inactive |
| CC1(C)N=C(N)N=C(N)N1OCCOc1cccc(C(F)(F)F)c1 | 97% (active) | 67% (active) | -2 | 93% (active) | inactive | inactive | inactive | inactive |
| O=C(Cn1c(SCc2cccc(F)c2F)cc(=O)c2ccccc21)N(CCCn1ccnc1)Cc1ccc(-c2ccc(C(F)(F)F)cc2)cc1 | 99% (active) | 21% | -5 | 99% (active) | inactive | inactive | inactive | inactive |
| CN1CCN(c2cc(-c3cccnc3)nc(-c3ccncc3)n2)CC1 | 89% (active) | 11% | 1 | 100% (active) | inactive | inactive | inactive | inactive |
| Cc1ccc(NC(=O)N2CCCN(CCCCCNC(=O)/C=C/c3ccc(Cl)c(Cl)c3)CC2)cc1 | 2% | 12% | -6 | 99% (active) | inactive | inactive | inactive | inactive |
| O=C(/C=C/c1ccc(Cl)c(Cl)c1)NCCCCCCN1CCCN(C(=O)Nc2ccc(Cl)c(Cl)c2)CC1 | 8% | 25% | -1 | 100% (active) | inactive | inactive | inactive | inactive |
| Fc1ccccc1CNc1ncc(-c2ccsc2)c(-c2nccs2)n1 | 71% (active) | 11% | -6 | 86% (active) | inactive | inactive | inactive | inactive |
| Fc1ccc2nc(-c3cccc(-c4ccc(CNCCN5CCNCC5)cc4)c3)[nH]c2c1 | -3% | 9% | -2 | 90% (active) | inactive | inactive | inactive | inactive |
| COC(=O)C(NC(=O)c1ccc(-c2ccc(-c3nc4ccccc4[nH]3)s2)cc1)c1ccc(O)cc1 (stereo not given) | 49% | 99% (active) | 3 | 83% (active) | inactive | inactive | inactive | inactive |
| CC(C)(C)C1CCC(CC2=C(C(=O)O)c3ccccc3C2=O)CC1 (stereo not given) | 56% (active) | -4% | -1 | 91% (active) | inactive | inactive | inactive | inactive |
| COc1ccc(-c2ccc(NC(=O)c3ccc(Cl)cc3)cc2)cc1CN1CCCN(C)CC1 | 61% (active) | 27% | 2 | 93% (active) | inactive | inactive | inactive | inactive |
| NS(=O)(=O)c1ccc(CNC(=O)c2cnc3c(O)cccc3c2Nc2cccc(NC(=O)c3ccc(Cl)c(Cl)c3)c2)cc1 | 35% | 56% (active) | -1 | 97% (active) | inactive | inactive | inactive | inactive |
| CC(C)N1CCN(C(CN2CCN(CCCOc3cccc(F)c3)CC2)c2ccc(F)cc2)CC1 (stereo not given) | 38% | 38% | 0 | 92% (active) | inactive | inactive | inactive | inactive |
| CCCc1cc(=O)[nH]c(-n2nc(C)cc2NC(=O)c2cc3ccccc3o2)n1 | 63% (active) | 39% | -2 | 90% (active) | inactive | inactive | inactive | inactive |
| O=c1cc(NCCCNCc2cc(Br)cs2)[nH]c2ccccc12 | 5% | 11% | -2 | 85% (active) | inactive | inactive | inactive | inactive |
| COc1cccc(CNC(=O)[C@@H]2CN(C(=O)c3ccccc3)CCN2)c1 | -1% | 4% | -2 | 92% (active) | inactive | inactive | inactive | inactive |
| O=C(c1ccc(-c2cccc(-c3nc4ccc(C(F)(F)F)cc4[nH]3)c2)cc1)N1CCCCC1CN1CCC(O)C1 (stereo not given) | 98% (active) | 29% | -11 | 100% (active) | inactive | inactive | inactive | inactive |
| CN(C)Cc1ccc(-c2ccc(NC(=O)c3ccc4c(=O)n(Cc5ccoc5)cnc4c3)cc2)cc1 | 16% | 32% | 3 | 80% (active) | inactive | inactive | inactive | inactive |
| COc1ccc2nccc([C@@H](O)CN3CCC(NC(=O)C(c4cc5ccccc5s4)N4CC(C)OC(C)C4)CC3)c2c1 (stereo not given in full) | 44% | 12% | -6 | 93% (active) | inactive | inactive | inactive | inactive |

| SMILES | growth inhibition [1] | inhibition [2] | inhibition [3] [%] | growth inhibition [4] | outcome [5] | outcome [6] | outcome [7] | outcome [8] |
| --- | --- | --- | --- | --- | --- | --- | --- | --- |
| O=c1nc(C=Cc2ccc(Br)cc2)oc2ccccc12 | 66% (active) | -8% | -1 | 97% (active) | inactive | inactive | inactive | inactive |
| Cc1ccc(Cn2c(N3CCC(C(=O)NCc4ccccn4)CC3)nc3ccccc32)cc1 | 99% (active) | -8% | 8 | 100% (active) | inactive | inactive | inactive | inactive |
| COc1ccc2ccccc2c1CCCCN1CCN(CC(c2ccc(F)cc2)N2CCC2)CC1 (stereo not given) | 51% (active) | 51% (active) | 9 | 98% (active) | inactive | inactive | inactive | inactive |
| CCOC(=O)c1c(C)n(-c2ccccc2)c2ccc(OC(=O)COc3ccc(Cl)cc3Cl)cc12 | 87% (active) | 11% | 3 | 99% (active) | inactive | inactive | inactive | inactive |
| N#Cc1cccc(NC(=O)c2ccc(S(=O)(=O)NCC3CCCN3CC3CCCCC3)cc2)c1 (stereo not given) | 18% | 25% | 4 | 88% (active) | inactive | inactive | inactive | inactive |
| O=C(NCCCCN1CCN(c2cccc3ccccc23)CC1)c1ccc(NC(=O)c2ccc(Cl)cc2)cc1 | 64% (active) | 38% | 6 | 101% (active) | inactive | inactive | inactive | inactive |
| COc1ccc(NS(=O)(=O)c2cccc(C(=O)Nc3ccc(C(F)(F)F)cc3)c2)cc1N1CCN(CC(C)C)CC1 | 4% | 5% | 2 | 94% (active) | inactive | inactive | inactive | inactive |
| O=C(Nc1cccc(OC2CCN(Cc3ccsc3)CC2)c1)c1ccc(C(F)(F)F)cc1 | 5% | 25% | -2 | 98% (active) | inactive | inactive | inactive | inactive |
| Cc1cccc2[nH]c(-c3cccc(-c4ccc(NC(=O)Nc5ccc6c(c5)OCO6)cc4)c3)nc12 | 86% (active) | 80% (active) | -3 | 101% (active) | inactive | inactive | inactive | inactive |
| CCCCCCOc1ccc(C(=O)NCCCC2CCN(CCCCCNC(=O)C=Cc3ccc(Cl)c(Cl)c3)CC2)cc1 | 25% | 22% | -2 | 94% (active) | inactive | inactive | inactive | inactive |
| COc1ccc2ncc(Cl)c(NCC3(O)CCC(NCc4ccc5c(n4)NC(=O)CS5)CC3)c2n1 (stereo not given) | 31% | 39% | -3 | 96% (active) | inactive | inactive | inactive | inactive |
| COc1cc2c(cc1S(=O)(=O)c1ccc(NC(=O)c3ccc4ccccc4c3)cc1)CCN(C)CC2 | 28% | 2% | -4 | 99% (active) | inactive | inactive | inactive | inactive |
| NC(=O)C1CCN(Cc2ccc(-c3ccc(-c4nc5ccc(F)cc5[nH]4)cc3)cc2)CC1 | 100% (active) | 12% | 7 | 101% (active) | inactive | inactive | inactive | inactive |
| Oc1ccc2nc(NCCCc3ccccc3)nc(NCCc3ccccc3)c2c1 | 88% (active) | 31% | -3 | 99% (active) | inactive | inactive | inactive | inactive |
| CCOc1cc(-c2nnc3[nH]c(=O)n(C)c(=O)c3n2)ccc1OC(C)C | 86% (active) | 15% | 1 | 97% (active) | inactive | inactive | inactive | inactive |
| Cc1ccc2nc3sc(C(=O)NCCCN4CCC(N5CCCCC5)CC4)cc3cc2c1 | 71% (active) | 11% | -5 | 103% (active) | inactive | inactive | inactive | inactive |
| Cc1cc(Nc2nc(NCc3cccnc3)nc3ccccc23)n[nH]1 | 33% | 11% | 1 | 101% (active) | inactive | inactive | inactive | inactive |
| CC(=O)Nc1cccc(C(=O)Nc2ccc(-c3cccc(-c4nc5c(C)cccc5[nH]4)c3)cc2)c1 | 50% (active) | 86% (active) | -4 | 100% (active) | inactive | inactive | inactive | inactive |
| COc1ccccc1-c1[nH]c2ccccc2c1CN1CCC(c2c(C)cccc2C)CC1 | 13% | 49% | 3 | 96% (active) | inactive | inactive | inactive | inactive |
| CCCCCOc1ccc(C=NNc2nc(-c3ccccc3)cc(=O)[nH]2)cc1 | 86% (active) | 0% | -2 | 88% (active) | inactive | inactive | inactive | inactive |

— PubChem BioAssay
